Bioassay records deposited in PubChem by National Center for Advancing Translational Sciences (NCATS).
Pf growth 96h = P. falciparum growth inhibition at 96 hour, primary screen for plastid delayed-death inhibitors; P. falciparum luciferase reporter growth, 96 h; actives 6.9% (n = 320,000); Potency, µM (series often up to 28.7 µM), usual class: inhibitors
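Plates of compound plus infected erythrocytes (2% hematocrit, 0.05% parasitemia final) incubate 96 hours, 37 C, 5% CO2. Detection reagent added; reduced luminescence from the parasites' luciferase reporter flags inhibition.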
CHX counter = counter-screen hit for Shiga toxin inhibitors, cycloheximide; actives 12% (n = 300,000); max response, %; AID 2314; cell reporter, cycloheximide protein synthesis inhibition counterscreen; in the data active = max response mostly above about 13%, no sharp cut-off; inactive = mostly below about 14%; note: read at 38.3 µM for the half of the compounds with a filed dose
Pf growth 48h = inhibits P. falciparum growth in the first generation, 48 h. P. falciparum luciferase growth in erythrocytes, 48 h. Potency, µM (series often up to 28.7 µM), hits mostly inhibitors. actives 5.9% (n = 310,000). AID 504832
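Luciferase-expressing parasites in RBCs, 2% Hct / 0.1% parasitemia final; RPMI 1640 + 0.5% Albumax; 37 C, 5% CO2, one generation; luminescence read-out, lower signal = inhibition.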
HCMV inh = inhibitors of human cytomegalovirus; HFF cells, HCMV-luciferase reporter, 72 h; active compounds read low; AID 1259415; actives 4.5% (n = 410,000); activity change, negative = inhibition, % at 57.5 µM; in the data active = activity change below about -60%; inconclusive = no clear call, values can overlap the other calls; inactive = above about -39%
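HFF cells seeded 16 h at 37C, treated with compounds, infected with luciferase-reporter HCMV at MOI 1 PFU/cell; luciferase read at 72 h post infection, normalized to buffer-only and Salinomycin controls.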
Shiga inhibitor = inhibitors of Shiga toxin in Vero cells | inhibition, % at 38.7 µM | Vero cells, Shiga toxin protein synthesis inhibition reporter | AID 2315 | actives 9.2% (n = 290,000); in the data active = inhibition mostly above about 28%, no sharp cut-off; inactive = mostly below about 43%
Numbers stand for hits; i = inactive; ? = inconclusive; nt = no result shown; [ ] = dose if it differs, or a comment. A selection: hits, their analogues and other compounds. The true share with any hit is near 20%. Unless noted, calls come from the whole dose curve; as a rule, active = well fitted inhibition curve with a large enough effect; inconclusive = small, poorly fitted or top-dose-only effect, or another doubt; inactive = no such curve, though single readings can be large or run the other way.

SMILES | Pf growth 96h | CHX counter | Pf growth 48h | HCMV inh | Shiga inhibitor
O=C(Nc1ccc(-c2csc(-c3ccccc3)n2)cc1)c1ccccc1Cl | ? | i | ? | -66.6 | i
Cc1nc(CSc2ccc(Cl)cc2)cs1 | i | 35.5 | nt | ? | 111.1
COc1ccc(/C=C/C(=O)O)cc1S(=O)(=O)Nc1ccc2c(c1)OCO2 | i | i | i | i | i
CCOc1ccc(N(CC(=O)NCCc2ccccc2)C(=O)CCC(=O)Nc2nccs2)cc1 | i | i | ? | ? | i
Cc1ccccc1OC1CCN(C(=O)c2cc(COc3ccccc3)on2)CC1 | ? | i | i | i | i
CCOc1cc(CNC(=O)c2ccc(C)c(NC(=O)c3nsc4ccccc34)c2)ccc1OC | nt | nt | nt | i | nt
c1ccc(OCCCCn2cnc3ccccc32)cc1 | i | i | i | i | i
CCOC1=C/C(=C/c2c(N)n3nc(S(=O)(=O)CC)sc3nc2=O)C=CC1=O | i | i | ? | i | i
CC1CC(C)CN(CCCNC(=O)c2ccc(CS(=O)(=O)Cc3ccccc3F)o2)C1 (centres undefined) | ? | i | i | -73.1 | i
COC(=O)CN(C(=S)Nc1ccc(F)cc1)C1CC(=O)N(c2ccccc2)C1=O (centres undefined) | i | i | 10.4µM | i | i
Cc1ccc(NC(=S)N/N=C/c2c(C)[nH]c3ccccc23)cc1 | ? | 22.7 | ? | ? | 79.7
CC(C)(C)C1CCc2nc(NC(=O)c3cccc(Cl)c3)sc2C1 (centres undefined) | nt | nt | nt | -90 | nt
COc1cccc(NS(=O)(=O)c2c(C)cc(C)cc2C)c1 | ? | i | 13µM | i | i
CCN1C(=O)CC(N2CCN(c3ccc(Cl)cc3)CC2)C1=O (centres undefined) | i | i | i | i | i
CCN1C(=O)C(O)(CC(=O)c2cccc(-n3cccc3)c2)c2ccccc21 (centres undefined) | i[5.75 µM] | i | i | i | i
COc1cc(/C(C)=N/NC(=S)NC(C)C)cc(OC)c1OC | ? | i | ? | -102 | i
O=C(CSc1nnc(-c2ccc(C(F)(F)F)cn2)o1)Nc1cccc(Cl)c1 | i | 17 | i | i | i
CC(C)c1ccc(NC(=O)N2CCOCC2)cc1 | i | 39 | i | i | 62
CCOC(=O)c1c(N)n[nH]c1-c1ccc(OC)cc1 | nt | i | i | i | i
O=C(Nc1ccc(Cl)cc1)N1CCSCC1 | nt | i | nt | i | i
CC1(C)S[C@@H]2[C@H](NC(=O)COc3ccccc3)C(=O)N2C1C(=O)OCC1CCCCC1 (some centres undefined) | nt | nt | nt | i | nt
CCOc1ccc(NC(=S)NCc2ccco2)cc1 | i | i | i | ? | i
CCOc1cccc(/C=N/NC(=O)c2cccnc2)c1O | ? | 21.2 | ? | i | i
CCOC(=O)c1cc(CC)sc1NC(=O)c1cc(OC)c(OC)c(OC)c1 | i | i | nt | i | i
Cc1nn(-c2ccccc2)c2c1N(CC(=O)NCc1ccc(N(C)C)cc1)C(=O)CS2 | nt | nt | nt | i | nt
SMILES | Pf growth 96h | CHX counter | Pf growth 48h | HCMV inh | Shiga inhibitor
Cc1ccc(OCC(=O)Nc2cccc(O)c2)cc1C | i | 40 | i | i | 79
COc1ccc(NC(=O)C2CCCNC2=O)cc1 (centres undefined) | 6.6µM | i | i | i | i
Cc1ccc([N+](=O)[O-])cc1-c1ccc(/C=N/NC(=O)c2cc3c(ccc4ccccc43)o2)o1 | i | i | nt | i | i
COc1cccc(CNCCCSc2nnnn2C)c1 | nt | nt | nt | i | nt
COCCNC(=O)CCc1c(C)nc2c(-c3ccc(F)cc3)c(C)nn2c1C | 13.1µM | i | nt | i | i
Cc1ccc(-c2nnc(SCC(=O)CC(=O)Nc3ccccc3)n2C)cc1 | ? | i | ? | i | i
N#C/C(=C(/O)COC(=O)Cc1c[nH]c2ccccc12)c1nc2ccccc2[nH]1 | ? | 14.1 | i | i | 65.5
Clc1ccc2[nH]cc(-c3nnnn3-c3ccc4ccccc4c3)c2c1 | ? | i | ? | -62 | i
COc1ccccc1-c1cc2nc(C)c(CCC(=O)NCc3ccco3)c(C)n2n1 | ? | i | ? | i | i
COc1ccc(OCC(=O)NNC(=O)C(=O)Nc2ccccc2)cc1 | nt | nt | nt | i | nt
COc1cc(Br)c(C(C)NC(=O)c2cccc(Br)c2)cc1OC (centres undefined) | 1.7µM | i | 1.9µM | ? | i
COC(=O)[C@@]12C[C@@H](CC(=O)N3CCCCC3)C(=O)N(CCc3ccc(OC)c(OC)c3)C1=CCC(C)(C)C2 | nt | nt | nt | i | nt
Cc1oc(-c2ccccc2Cl)nc1Cn1c(SCc2cccc(F)c2)nc2cccnc21 | nt | nt | nt | i | nt
O=[N+]([O-])c1ccc(Cl)c(NC(=S)N2CCCC2)c1 | i | 32.6 | i | i | 49.7
